# In PubChem BioAssay (NCATS):
# Records with an inconclusive call do not appear. A number with no mark means an inactive call. Activity calls are given as the source filed them. Calls follow the shape of the dose curve; as a rule, active = well fitted inhibition curve with a large enough effect; inconclusive = small, poorly fitted or top-dose-only effect; inactive = no such curve, though single readings can be large or run the other way.
# Assay: BET inhibitor-based combinations targeting novel dependencies in MECOM-rearranged (r) AML: OCI-AML3 cell line (AID 2202232); also: nearly all actives have a fitted effect of over 35% in size
# Conditions: CellTiter-Glo luminescence, 48 h; Potency: OCI-AML3 viability; series mostly up to 46 µM; viability (% of control): at the top concentration
# From the text: Ecotropic viral insertion site 1 (EVI1) is located on chromosome 3q26.2 as part of the MECOM (MDS and EVI1 complex) locus. Under normal hematopoiesis, EVI1 is a regulator of hematopoietic stem cell maintenance and self-renewal and EVI1 levels decrease as the cells differentiate. In approximately 5-10% of de novo acute myeloid leukemia (AML) EVI1 is aberrantly expressed, including Chromosomal inv(3)(q21;q26.2) or t(3;3)(q21;q26.2) alterations (MECOM-r) that account for about 50% of AML with EVI1 overexpression 31. AMLs with high levels of EVI1 have a poor prognosis and an overall survival time averaging between 10-14 months. EVI1 overexpression confers resistance in leukemia cells, highlighting the need to develop new targeted therapies for EVI1 overexpressing AMLs.
# Here, we performed an unbiased chemical drug screening by evaluating the single agent activity of a collection of 2,480 oncology-focused, approved and investigational drugs (NCATS Mechanism Interrogation Plates, MIPE v5.0) against a panel of seven AML cell lines. These included four MECOM-r cell-lines (AML-191, AML-194, UCSD-AML1 and HNT-34) and three non-MECOM-r AMLs (MV4-11, OCI-AML3 and SET-2). Exploiting the mechanistic redundancy built in the library, we identified target-level sensitivities in MECOM-r AML cells and relative activity as compared to other AML subtypes.
# A collection of 2480 mechanistically annotated dugs (MIPE v5.0) was used to screen four 3q26.2 rearranged AML cell lines and three non-3q26.2 rearranged AML cell lines. This library purposely exploits redundancy by including multiple inhibitors of key onco-targets, while simultaneously encompassing mechanistic diversity, targeting more than 800 distinct mechanisms of action. Briefly, cells were seeded in 5 uL of growth media using a Multidrop Combi dispenser into 1536 well white polystyrene tissue culture treated plates (Corning) at a density of 500cells/well. For each cell-line, for each of the 2480 drugs in MIPE v5.0 library, an 11-point dose curve was generated via a 1536 pin-tool. Plates were incubated for 48 hr at standard incubator conditions, covered by a stainless steel gasketed lid to prevent evaporation. Cell viability was determined by luminescence based, Cell Titer Glo assay (Promega). In detail, 3 uL of Cell Titer Glo were added to each well and plates were incubated at room temperature for 15 min with a stainless-steel lid in place. Luminescence readings were taken using a Viewlux (PerkinElmer) with a 2 s exposure time per plate. Compound dose-response curves were normalized to DMSO and empty well controls on each plate. Quantitative drug activity data from dose-response curves was determined utilizing area Under the Curve (AUC) and Z-transformed AUC (Z-AUC, a mean-centering transformation applied to each individual cell-line screened).
# Potency is read from the fitted curve at half-maximal effect.
Compound,viability (% of control),Potency
Clc1cccc(-c2ccc(-c3nnc(CCCc4ccc5cccnc5n4)o3)cc2)c1,106%,
N=C1CCCN1Cc1[nH]c(=O)[nH]c(=O)c1Cl,105%,
Cc1cc(C)c2c(c1)[C@@H](N(Cc1cc(C(F)(F)F)cc(C(F)(F)F)c1)c1nnn(C)n1)CCCN2CC1CCC(C(=O)O)CC1 (stereo not given in full),,8.33 µM (active)
Nc1nccn2c(C3CCC(C(=O)O)CC3)nc(-c3cc4cccc(Cl)c4[nH]3)c12 (stereo not given),,4.68 µM (active)
COc1cc2ncn(-c3cc(OCc4ccccc4C(F)(F)F)c(C(N)=O)s3)c2cc1OC,,1.18 µM (active)
Cn1ncc(Cl)c1-c1cc(C(=O)N[C@H](CN)Cc2ccc(F)c(F)c2)sc1Cl,,18.6 µM (active)
COc1ccc(-c2nc(N3CCOCC3)c3sc(CN(C)c4ncc(C(=O)NO)cn4)cc3n2)cn1,,0.0332 µM (active)
C=C1C(=O)O[C@H]2C[C@H](C)C(/C=C/C(C)=O)=CC[C@H]12,,1.18 µM (active)
C=CC(=O)N1CCc2ccc(-n3c(=O)ccc4cnc5ccc(-c6cnn(C)c6)cc5c43)cc21,,0.363 µM (active)
CC(C)(O)CNc1ncc(-c2ccnc(Nc3ccncc3)n2)c(CC2CC2)n1,,18.6 µM (active)
CCOC(=O)CCNc1cc(N2CCc3ccccc3CC2)nc(-c2ccccn2)n1,,14.8 µM (active)
Nc1nc(=S)c2[nH]cnc2[nH]1,,0.417 µM (active)
CCCCOc1ccc(CC(=O)NO)cc1,,13.2 µM (active)
CN(C(=O)c1c(O)c2ccccc2n(C)c1=O)c1ccccc1,66.5%,
CC1(C)O[C@@H]2C[C@H]3[C@@H]4C[C@H](F)C5=CC(=O)C=C[C@]5(C)[C@@]4(F)[C@@H](O)C[C@]3(C)[C@]2(C(=O)CO)O1,127%,
Nc1nc(F)nc2c1ncn2[C@@H]1O[C@H](COP(=O)(O)O)[C@@H](O)[C@@H]1O,,20.9 µM (active)
CC(C)OC(=O)[C@H](C)N[P@](=O)(OC[C@H]1O[C@@H](n2ccc(=O)[nH]c2=O)[C@](C)(F)[C@@H]1O)Oc1ccccc1,87.2%,
CCN1CCN(Cc2ccc(-c3cc4c(N[C@H](C)c5ccccc5)ncnc4[nH]3)cc2)CC1,,20.9 µM (active)
Cc1ncsc1-c1ccc([C@H](C)NC(=O)[C@@H]2C[C@@H](O)CN2C(=O)[C@@H](NC(=O)COCCCOCCNC(=O)C[C@@H]2N=C(c3ccc(Cl)cc3)c3c(sc(C)c3C)-n3c(C)nnc32)C(C)(C)C)cc1,,0.0093 µM (active)
COc1cc(F)ccc1-c1ncnc(Nc2cccc(CS(C)(=N)=O)c2)n1 (stereo not given),,0.934 µM (active)

Compound,viability (% of control),Potency
O=C(/C=C/c1ccc(CN(CCO)CCc2c[nH]c3ccccc23)cc1)NO,,0.132 µM (active)
CC(C)[C@H]1C(=O)N[C@@H](CCCN=C(N)N)C(=O)NCC(=O)N[C@@H](CC(=O)O)C(=O)N[C@H](Cc2ccccc2)C(=O)N1C,117% [at 15.6 µM],
CNCc1ccc(C)c(NC(=O)c2ccc(Nc3nc(-c4ccccc4)c4ccccc4n3)cc2)c1,,16.6 µM (active)
Cc1cc2cc(Oc3ccnc(Nc4cccc(CS(=O)(=O)NCCN(C)C)c4)n3)ccc2[nH]1,,20.9 µM (active)
Cc1ccc(-c2nn(C(C)(C)CNC(=O)c3ccncc3)c3ncnc(N)c23)cc1,,16.6 µM (active)
CCOCOC[C@H](C[C@H](C)C(=O)NO)NC(=O)c1ccc(Oc2ccccc2)cc1,,23.5 µM (active)
O=C(C1CC1)N1CC[C@@H](Cn2c(-c3ccc(-c4ccc5occc5c4)cc3)nc3cnccc32)C1,,10.5 µM (active)
Cc1ccc(C(=O)OCc2ccc([C@@H](CN)C(=O)Nc3ccc4cnccc4c3)cc2)c(C)c1,,8.11 µM (active)
CN1CCN(C(=O)[C@H]2[C@@H](C(=O)O)[C@H]3CC[C@@H]2O3)CC1,112% [at 8.46 µM],
CN(C)C/C=C/C(=O)Nc1ccc(C(=O)N2CCC[C@@H](Nc3ncc(Cl)c(-c4c[nH]c5ccccc45)n3)C2)cc1,,0.372 µM (active)
CC(C)(O)C1CCC(Nc2ccc3ncc(-c4cccc(C(F)(F)F)c4)n3n2)CC1 (stereo not given),,11.8 µM (active)
CN[C@@H](C)C(=O)N[C@@H]1C(=O)N(Cc2c(C)ccc3ccccc23)c2ccc(C#N)cc2N(C(C)=O)[C@H]1C,96.4%,
NC(=O)c1cccc2c(NC(CN3CCC3)c3ccc(Cl)c(C(F)(F)F)c3)ncnc12 (stereo not given),,1.48 µM (active)
C[C@@]12O[C@@H](C[C@]1(O)CO)n1c3ccccc3c3c4c(c5c6ccccc6n2c5c31)CNC4=O,,0.417 µM (active)
C/C(O)=C(\C#N)C(=O)Nc1ccc(C(F)(F)F)cc1,,9.34 µM (active)
CC(C)(C)C[C@H]1N[C@@H](C(=O)NC2CCC(O)CC2)[C@H](c2cccc(Cl)c2F)[C@@]12C(=O)Nc1cc(Cl)ccc12 (stereo not given in full),,4.17 µM (active)
CC(/C=C/C(=O)NO)=C\[C@@H](C)C(=O)c1ccc(N(C)C)cc1,,0.662 µM (active)
CC[C@@]1(O)C(=O)OCc2c1cc1n(c2=O)Cc2c-1nc1ccccc1c2CCNC(C)C,,0.0047 µM (active)
CCC(=O)O[C@]1(C(=O)CO)CC[C@H]2[C@@H]3CCC4=CC(=O)CC[C@]4(C)[C@H]3CC[C@@]21C,104%,
O=C(/C=C/c1cccnc1)NCCCCC1CCN(C(=O)c2ccccc2)CC1,,0.0042 µM (active)
